Several values for one entry are separate records, joined by “and”; a condition that tells them apart may be missing. Equal entries are not always repeated. This is part of a sample that, as a whole, favours compounds with a hit. Of some 79,000 tested, about 15% had one in any assay. Activity calls are given as the source filed them. No stated cut-off is given here; in the data, active means growth inhibition above about 70%; inactive means the rest.
experiment: NCI Yeast Anticancer Drug Screen. Data for the mlh1 rad18 strain (AID 175); conditions: S. cerevisiae mlh1 rad18 strain growth inhibition; at 50.0 µM (retest, dose inferred, filed as 5.0); active compounds read high
Summary of the method: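 Compound-treated yeast growth, normalised to vehicle controls. Strain bears defined DNA repair mutations.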

| SMILES | growth inhibition |
| --- | --- |
| CCCCCCCCCC[Se]C#N | 99% (active) |
| CNCC(O)c1ccc(O)c(O)c1.[Pt].c1ccc([PH+](c2ccccc2)c2ccccc2)cc1.c1ccc([PH+](c2ccccc2)c2ccccc2)cc1 | 99% (active) |
| CCN(CC)CC.CCOc1ccc(NC(=O)N=C=[N-])cc1.[CH-]1CCCCC1.[CH-]1CCCCC1.[CH-]1CCCCC1.[Cl-].[Sn+4] | 99% (active) |
| N#Cc1ccc([Se]c2ccccc2)cc1 | 97% (active) |
| O=c1ssc(Cl)c1Cl | 98% (active) |
| Nc1nc(N)c(-c2ccc(Cl)c(Cl)c2)c(CP(Cl)(Cl)(Cl)Br)n1 | 88% (active) |
| Cc1ccc(P(c2ccc(C)cc2)c2ccc(C)cc2)cc1 | 97% (active) |
| O=C(O)c1ccccc1[Se][Se]c1ccccc1C(=O)O | 74% (active) |
| CC1CC(C)CC(C)C(O)/C(C#N)=C/C=C/CC(C2CCCC2C(=O)O)OC(=O)CC(O)C(C)C1 (stereo unspecified) | 98% (active) |
| CCC[CH2][Pb]([Cl])([CH2]CCC)[CH2]CCC | 98% (active) |
| CNC(Cc1ccccc1)c1ccc(OC)c(OC)c1 (stereo unspecified) | 98% (active) |

same assay, conditions: S. cerevisiae mlh1 rad18 strain growth inhibition; at 50.0 µM; active compounds read high

| SMILES | growth inhibition |
| --- | --- |
| O=C(O)c1ccccc1.[Ag] | 90.8% (active) and 91.3% (active) |
| CC(=O)[O-].O=C([CH-]C(=O)c1ccccc1)c1ccccc1.O=C([CH-]C(=O)c1ccccc1)c1ccccc1.[Sm+3] | 90.2% (active) |
| C=C[C@H]1CN2CC[C@H]1C[C@@H]2[C@@H](O)c1ccnc2ccccc12 | 7.65% (inactive) |
| O=c1c2ccccc2[se]n1-c1cccnc1 | 43.9% (inactive) |
| [Pt].c1ccc(P(CCP(c2ccccc2)c2ccccc2)CCP(c2ccccc2)c2ccccc2)cc1 | 75.8% (active) |
| CC12CCC(C1)C(C)(C)C2OC(=O)c1ccccc1N (stereo unspecified) | -2.55% (inactive) |
| OC1(c2ccccc2)CC2CCC(C1)N2CCCC(O)(c1ccccc1)c1ccccc1 (stereo unspecified) | 53.5% (inactive) |
| COC(=O)C(F)C(Br)C(=O)OC (stereo unspecified) | 90% (active) |
| CN(Cc1ccccc1)CC(O)c1ccc(Cl)cc1 (stereo unspecified) | 34.5% (inactive) |
| Cc1cc(N=Nc2ccccc2C)ccc1N | 90.8% (active) and 91.9% (active) |
| CCCCCCCCCC[Se]C#N | 99.3% (active) |
| CNCC(O)c1ccc(O)c(O)c1.[Pt].c1ccc([PH+](c2ccccc2)c2ccccc2)cc1.c1ccc([PH+](c2ccccc2)c2ccccc2)cc1 | 99% (active) |
| N#Cc1ccc([Se]c2ccccc2)cc1 | 56% (inactive) |
| Nc1nc(N)c(-c2ccc(Cl)c(Cl)c2)c(CP(Cl)(Cl)(Cl)Br)n1 | 58.4% (inactive) |
| Cc1ccc(P(c2ccc(C)cc2)c2ccc(C)cc2)cc1 | 26.4% (inactive) |
| O=C(O)c1ccccc1[Se][Se]c1ccccc1C(=O)O | 74.5% (active) |
| CC1CC(C)CC(C)C(O)/C(C#N)=C/C=C/CC(C2CCCC2C(=O)O)OC(=O)CC(O)C(C)C1 (stereo unspecified) | 91.6% (active) |
| CNC(Cc1ccccc1)c1ccc(OC)c(OC)c1 (stereo unspecified) | 7.3% (inactive) |

experiment: NCI Yeast Anticancer Drug Screen. Data for the rad18 strain (AID 177); conditions: S. cerevisiae rad18 mutant growth inhibition; at 1.2 µM; active compounds read high
Summary of the method: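 Inhibition values reflect reduced yeast growth compared with vehicle-treated controls, using a strain engineered with a DNA damage repair defect.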

| SMILES | growth inhibition |
| --- | --- |
| C=C[C@H]1CN2CC[C@H]1C[C@@H]2[C@@H](O)c1ccnc2ccccc12 | -2% (inactive) |
| O=c1c2ccccc2[se]n1-c1cccnc1 | 12% (inactive) |
| CC12CCC(C1)C(C)(C)C2OC(=O)c1ccccc1N (stereo unspecified) | 3% (inactive) |
| OC1(c2ccccc2)CC2CCC(C1)N2CCCC(O)(c1ccccc1)c1ccccc1 (stereo unspecified) | 0% (inactive) |
| COC(=O)C(F)C(Br)C(=O)OC (stereo unspecified) | 29% (inactive) |
| CCCCCCCCCC[Se]C#N | 4% (inactive) |
| CNCC(O)c1ccc(O)c(O)c1.[Pt].c1ccc([PH+](c2ccccc2)c2ccccc2)cc1.c1ccc([PH+](c2ccccc2)c2ccccc2)cc1 | 0% (inactive) |
| Nc1nc(N)c(-c2ccc(Cl)c(Cl)c2)c(CP(Cl)(Cl)(Cl)Br)n1 | 13% (inactive) |
| CC1CC(C)CC(C)C(O)/C(C#N)=C/C=C/CC(C2CCCC2C(=O)O)OC(=O)CC(O)C(C)C1 (stereo unspecified) | 96% (active) |

same assay, conditions: S. cerevisiae rad18 mutant growth inhibition; at 3.7 µM; active compounds read high

| SMILES | growth inhibition |
| --- | --- |
| C=C[C@H]1CN2CC[C@H]1C[C@@H]2[C@@H](O)c1ccnc2ccccc12 | -2% (inactive) |
| O=c1c2ccccc2[se]n1-c1cccnc1 | -26% (inactive) |
| CC12CCC(C1)C(C)(C)C2OC(=O)c1ccccc1N (stereo unspecified) | 5% (inactive) |
| OC1(c2ccccc2)CC2CCC(C1)N2CCCC(O)(c1ccccc1)c1ccccc1 (stereo unspecified) | -1% (inactive) |
| COC(=O)C(F)C(Br)C(=O)OC (stereo unspecified) | 88% (active) |
| CCCCCCCCCC[Se]C#N | 6% (inactive) |
| CNCC(O)c1ccc(O)c(O)c1.[Pt].c1ccc([PH+](c2ccccc2)c2ccccc2)cc1.c1ccc([PH+](c2ccccc2)c2ccccc2)cc1 | 2% (inactive) |
| Nc1nc(N)c(-c2ccc(Cl)c(Cl)c2)c(CP(Cl)(Cl)(Cl)Br)n1 | 45% (inactive) |
| CC1CC(C)CC(C)C(O)/C(C#N)=C/C=C/CC(C2CCCC2C(=O)O)OC(=O)CC(O)C(C)C1 (stereo unspecified) | 97% (active) |

same assay, conditions: S. cerevisiae rad18 mutant growth inhibition; at 11.0 µM; active compounds read high

| SMILES | growth inhibition |
| --- | --- |
| C=C[C@H]1CN2CC[C@H]1C[C@@H]2[C@@H](O)c1ccnc2ccccc12 | -9% (inactive) |
| O=c1c2ccccc2[se]n1-c1cccnc1 | 3% (inactive) |
| CC12CCC(C1)C(C)(C)C2OC(=O)c1ccccc1N (stereo unspecified) | 4% (inactive) |
| OC1(c2ccccc2)CC2CCC(C1)N2CCCC(O)(c1ccccc1)c1ccccc1 (stereo unspecified) | 4% (inactive) |
| COC(=O)C(F)C(Br)C(=O)OC (stereo unspecified) | 98% (active) |
| CCCCCCCCCC[Se]C#N | 18% (inactive) |
| CNCC(O)c1ccc(O)c(O)c1.[Pt].c1ccc([PH+](c2ccccc2)c2ccccc2)cc1.c1ccc([PH+](c2ccccc2)c2ccccc2)cc1 | 19% (inactive) |
| Nc1nc(N)c(-c2ccc(Cl)c(Cl)c2)c(CP(Cl)(Cl)(Cl)Br)n1 | 75% (active) |
| CC1CC(C)CC(C)C(O)/C(C#N)=C/C=C/CC(C2CCCC2C(=O)O)OC(=O)CC(O)C(C)C1 (stereo unspecified) | 98% (active) |
